Source: PubChem BioAssay (Tox21)
Inconclusive results are not listed. Activity calls are given as the source filed them. Calls follow the shape of the dose curve; as a rule, active = well fitted inhibition curve with a large enough effect in the repeat runs; inconclusive = weak or mixed curves; inactive = no such curve, though single readings can be large or run the other way.

Test: qHTS assay to identify small molecule antagonists of the thyroid receptor (TR) signaling pathway (AID 743065); also: nearly all actives have a fitted effect of over 55% in size
Settings: GH3.TRE-Luc, T3-stimulated luciferase inhibition, 23.5 h; series mostly up to 70.3 µM; activity, negative = inhibition: at the top concentration
Excerpt: U.S. Tox21 Program National Center for Advancing Translational Sciences [NCATS] NIH Chemical Genomics Center [NCGC] U.S. Environmental Protection Agency [EPA] National Institutes of Environmental Health Sciences [NIEHS] National Toxicology Program [NTP] U.S. Food and Drug Administration [FDA] Tox21 Assay Overview: Thyroid receptor (TR), a nuclear hormone receptor, plays an important role in development, proliferation, differentiation, metabolism, brain function, and cardiovascular system. […] To profile the Tox21 10K compound library in TR signaling, a cell-based GH3-TRE-Luc assay (GH3.TRE-Luc cell line, developed by the laboratory of Dr. Albertinka J. Murk, Wageningen University) was used to measure the inhibition of TR. GH3 (rat pituitary tumor) cells stably expressing a TR activity sensor consisting of two TR response elements and a luciferase reporter gene.
Tox21 Assay Protocol Summary: GH3.TRE-Luc cells were dispensed at 1500 cells/4 uL/well into 1536-well white solid bottom plates using a Multidrop Combi dispenser (Thermo Fisher Scientific Inc., Waltham, MA). After the assay plates were incubated at 37 C for 4 hours, 23 nL of library compound or DMSO controls was transferred to the assay plates by a pintool station (Kalypsys, San Diego, CA), followed by addition of 1 ul of T3 (1 nM, final concentration in the wells) to stimulate TR transactivation. The assay plates were incubated at 37 C for 23.5 h, and then 1 uL of CellTiter-Fluor reagent (Promega, Madision, WI) of measuring cytotoxicity was added to each well using a Bioraptr Flying Reagent Dispenser (FRD) workstation (Beckman Coulter, Indianapolis, IN, USA). The plates were incubated at 37 C and 5% CO2 for additional 30 min, and fluorescence intensity was measured by a ViewLux plate reader (PerkinElmer, Shelton, CT). For measuring luciferase reporter gene activity, 4 uL of ONE-Glo Luciferase Assay reagent (Promega) was added to each well using a Bioraptr FRD (Beckman Coulter), followed by 30 min incubation at room temperature. The luminescence intensity of plates was recorded by a ViewLux plate reader (PerkinElmer, Shelton, CT).
% is scaled to controls: 0 for no effect and ±100 for the full control effect; potency is read from the fitted curve at half-maximal effect.

| SMILES | activity, negative = inhibition | Potency |
| --- | --- | --- |
| CCCCCCCC(=O)N(C)C | -0.345% (inactive) | – |
| CCCCS | 17% [at 95 µM] (inactive) | – |
| CSC(=O)c1cccc2nnsc12 | -3.56% (inactive) | – |
| CCCCCCCCCCCCCCBr | 6.2% [at 95 µM] (inactive) | – |
| CCCC(=O)OC | 0.676% (inactive) | – |
| CCCCCCCCCCCCCCCC/C=C/C1CC(=O)OC1=O (stereo not given) | – | 29.7 µM (active) |
| CCCCCCCCOCCC#N | 15.9% (inactive) | – |
| CC(O)CCCCn1c(=O)c2c(ncn2C)n(C)c1=O (stereo not given) | 2.63% (inactive) | – |
| CC(=O)OC1CCC(C(C)(C)C)CC1 (stereo not given) | 8.1% (inactive) | – |
| O=C(c1ccccc1)c1cccc(O)c1 | 12.5% [at 95 µM] (inactive) | – |
| c1coc(Cn2cccc2)c1 | 0.926% (inactive) | – |
| Cc1cc(C)c(C)c(C)c1 | -3.35% (inactive) | – |
| Cc1cccc(N)n1 | 13.4% [at 95 µM] (inactive) | – |
| C=CCOC(=O)CCCCCCCC | 22.6% [at 95 µM] (inactive) | – |
| CCCCCCCCCCCCCCCC(=O)OC | -7.27% [at 32.5 µM] (inactive) | – |
| Cc1ccc(S(=O)(=O)NC(=O)NN2CC3CCCC3C2)cc1 (stereo not given) | -0.334% [at 32.5 µM] (inactive) | – |
| CCCC(=O)C(CC)Sc1ccoc1C (stereo not given) | -1.67% (inactive) | – |
| CC(=O)SCC(CC(=O)c1ccc(C)cc1)C(=O)O (stereo not given) | 3.75% (inactive) | – |
| Cc1ccc(NC(N)=O)cc1 | -3.81% [at 95 µM] (inactive) | – |
| CCOC(=O)c1ccc(N(C)C)cc1 | 16.3% (inactive) | – |

| SMILES | activity, negative = inhibition | Potency |
| --- | --- | --- |
| CCCCCCCOC(C)=O | 2.69% (inactive) | – |
| CCOC(=O)CC | 1.21% (inactive) | – |
| CCC(C)c1nccnc1OC (stereo not given) | -0.0117% (inactive) | – |
| C/C=C/C(=O)CCCC | -11.2% (inactive) | – |
| O=C(CCBr)N1CCN(C(=O)CCBr)CC1 | -0.0178% (inactive) | – |
| COC(=O)/C=C(\C)CCC=C(C)C | -0.386% (inactive) | – |
| CCCCOCCCC | -2.96% (inactive) | – |
| O=S(=O)(O)c1ccc(Cl)cc1 | 5.04% (inactive) | – |
| CCCCCC(CC)OC(=O)CCCOc1ccc(Cl)cc1Cl (stereo not given) | -3.76% (inactive) | – |
| CCCCCCC(O)CO (stereo not given) | 21.5% (inactive) | – |
| CC(C)(C)C(=O)CC(=O)C(C)(C)C | 10.9% [at 95 µM] (inactive) | – |
| CNC(C)=O | 5.97% (inactive) | – |
| O=C(O)COc1ccc2ccccc2c1 | -15.4% (inactive) | – |
| CC12CCCC=C1C(=O)OC2=O (stereo not given) | 11.5% (inactive) | – |
| O=P(O)(O)C(O)(Cc1cccnc1)P(=O)(O)O | 2.26% (inactive) | – |
| N=C(N)S(=O)O | -0.367% (inactive) | – |
| Cc1ccc(OC(=O)CC(C)C)cc1 | 0.0021% (inactive) | – |
| CCOC(=O)[C@H](CCc1ccccc1)N[C@H]1CS[C@H](c2cccs2)CN(CC(=O)O)C1=O | -17.8% (inactive) | – |
| CCOCCOCCOC(C)=O | -3.58% [at 95 µM] (inactive) | – |
| Cc1nc2ccc(Cl)cc2[nH]1 | -0.0511% (inactive) | – |
